Source: PubChem BioAssay AID602342 (Broad Institute, 2012)
The whole screen tested about 340,000 compounds, of which about 1,000 (0.29%) were called active.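 The calls were made as follows: active = mean replicate activation score at least 90 and every replicate individually at or above 90; inconclusive = only one of the two criteria met; inactive = neither criterion met.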 The full list was thinned out, with actives kept by preference.

assay: miR-122 Renilla sensor signal increase in Huh7, primary screen, miR-122 inhibitor project, cell-based, single point, plate reader (AID 602342); conditions: Huh7 miR-122 Renilla luciferase sensor, 48 h, stronger effect = higher value, neutral wells = 0, positive control = 100; at 16.7 µM unless noted;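 also: higher luciferase means less miR-122 activity so hits act as miR-122 inhibitors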

| Compound | activation (reporter increase) |
| --- | --- |
| Cc1cc(C(=O)CCC(=O)NNC(=O)c2ccccc2O)c(C)s1 | -0.772% [at 12.5 µM] (inactive) |
| O=C(O)c1ccc(F)c(S(=O)(=O)Nc2ccccc2)c1 | 3.15% [at 12.5 µM] (inactive) |
| C[C@H]1CCCCO[C@@H](CN(C)C(=O)Nc2cccc3ccccc23)[C@@H](C)CN([C@@H](C)CO)C(=O)c2cc(NS(=O)(=O)c3cn(C)cn3)ccc2O1 | -0.833% (inactive) |
| C[C@H](CO)N1C[C@H](C)[C@H](CN(C)C)Oc2ccc(NC(=O)c3ccncc3)cc2CC1=O | 5.36% (inactive) |
| Cc1ccc(NS(=O)(=O)c2ccc(F)cc2)nc1 | 4.41% [at 12.5 µM] (inactive) |
| OC[C@@H]1[C@H](c2ccc(C#CC3CC3)cc2)[C@@H]2CN(CCC(F)(F)F)CCCCN12 | 12.9% (inactive) |
| Cc1noc(C)c1S(=O)(=O)NCCc1ccc(S(N)(=O)=O)cc1 | -7.32% [at 12.5 µM] (inactive) |
| Cc1noc(C)c1S(=O)(=O)Nc1ccc(C(=O)O)cc1 | 0.153% [at 12.5 µM] (inactive) |
| O=C(NNC(=O)c1ccccc1O)c1ccccc1O | 530% [at 12.5 µM] (active) |
| CCOC(=O)c1c(S(=O)(=O)NCC(=O)Nc2ccc(C)cc2)c(C)n(C)c1C | 3.19% [at 12.5 µM] (inactive) |
| CC(C)NC(=O)Nc1ccc2c(c1)C(=O)N([C@H](C)CO)C[C@H](C)[C@@H](CN(C)S(=O)(=O)c1ccc(F)cc1)OCCCC[C@H](C)O2 | -3.83% (inactive) |
| CC(=O)N(C)C[C@H]1Oc2ncc(-c3cccc(F)c3)cc2C(=O)N([C@@H](C)CO)C[C@H]1C | -3.49% (inactive) |
| C[C@@H]1CCCCO[C@H](CN(C)Cc2ccccc2)[C@H](C)CN([C@H](C)CO)C(=O)c2cc(NS(=O)(=O)c3ccc(Cl)cc3)ccc2O1 | -12.3% (inactive) |
| CC(C)c1ccc(S(=O)(=O)NC2CCCC2)cc1 | 51.5% [at 12.5 µM] (inactive) |
| CCCN1C[C@H](C)[C@@H](OC)CN(C)C(=O)c2ccc(NC(=O)CC)cc2OC[C@@H]1C | 4.54% (inactive) |
| CNC(=O)C[C@@H]1CC[C@@H]2[C@H](COC[C@H](O)CN2Cc2ccc(C(F)(F)F)cc2)O1 | 1.05% (inactive) |
| COc1ccc(S(=O)(=O)Nc2ccc3c(c2)OCO3)cc1Cl | 37.2% [at 12.5 µM] (inactive) |
| C[C@H]1CN([C@@H](C)CO)C(=O)c2cccc(NC(=O)Nc3ccc(F)cc3)c2O[C@H]1CN(C)S(=O)(=O)c1cn(C)cn1 | 4.09% (inactive) |
| Cc1cc(S(=O)(=O)NC2CCCCC2)ccc1OCC(=O)NCc1cccnc1 | 72% [at 12.5 µM] (inactive) |
| CCN(C[C@@H]1[C@H](c2ccccc2)[C@@H](CO)N1CC1CC1)C(=O)c1ccccn1 | -7.14% (inactive) |
| COc1ccc(CNS(=O)(=O)c2cc3c4c(c2)CCN4C(=O)CC3)cc1 | 2.78% [at 12.5 µM] (inactive) |
| Cn1cnc([N+](=O)[O-])c1Sc1ccccc1 | 217% [at 12.5 µM] (active) |
| O=C(C1CCC1)N1CCCCN2[C@H](C1)[C@@H](c1ccc(C#CC3CCCC3)cc1)[C@@H]2CO | -25.6% (inactive) |
| COc1ccc(CCNC(=O)c2ccccc2OCc2ccccc2)cc1 | -1.62% [at 12.5 µM] (inactive) |

| Compound | activation (reporter increase) |
| --- | --- |
| COCC(=O)Nc1ccc2c(c1)[C@@H]1C[C@H](CC(=O)NCc3cc(F)ccc3F)O[C@@H](CO)[C@@H]1O2 | 12.6% (inactive) |
| C[C@@H]1CN([C@@H](C)CO)C(=O)c2cc(NC(=O)Cc3ccccc3)ccc2O[C@@H](C)CCCCO[C@H]1CN(C)C(=O)Cc1ccccc1 | 0.724% (inactive) |
| CN(C)CCCNC(=O)C[C@@H]1C=C[C@H](NC(=O)Cc2cccnc2)[C@H](CO)O1 | 15.8% (inactive) |
| O=C(CN1CCOCC1)Nc1cc(Cl)ccc1Cl | 101% [at 12.5 µM] (active) |
| COc1ccccc1-c1cc(NC(C)=O)c2ncc(-c3ccc(F)cc3)n2c1 | 5.94% [at 12.5 µM] (inactive) |
| CS(=O)(=O)N1[C@H](C(=O)NCc2ccncc2)[C@@H](CO)[C@@H]2Cn3c(ccc(C4=CCCCC4)c3=O)[C@@H]21 | 1.3% (inactive) |
| COc1ccc(CN(C)C[C@H]2OCCCC[C@@H](C)Oc3ccc(NS(=O)(=O)c4ccccc4)cc3C(=O)N([C@@H](C)CO)C[C@@H]2C)cc1 | -4.79% (inactive) |
| Cc1ccc(S(=O)(=O)NC2CCCCCC2)cc1 | 106% [at 12.5 µM] (active) |
| COc1ccc(C)cc1S(=O)(=O)Nc1cc2c3c(c1)CCC(=O)N3CCC2 | 150% [at 12.5 µM] (active) |
| Cc1cc(C)cc(NS(=O)(=O)c2ccc(F)cc2)c1 | 117% [at 12.5 µM] (active) |
| COc1cccc(-c2cnc3c(NC(C)=O)cc(-c4cc(F)ccc4OC)cn23)c1 | 36.5% [at 12.5 µM] (inactive) |
| COc1ccc(NC(=O)N(C)C[C@H]2OCCCC[C@@H](C)Oc3ccc(NC(=O)NC4CCCCC4)cc3C(=O)N([C@@H](C)CO)C[C@H]2C)cc1 | -3.11% (inactive) |
| CC(C)NC(=O)N(C)C[C@@H]1Oc2c(NC(=O)c3cnccn3)cccc2C(=O)N([C@@H](C)CO)C[C@@H]1C | 4.6% (inactive) |
| O=C(CN1CCOCC1)Nc1c(Cl)cc(Cl)cc1Cl | -6.99% [at 12.5 µM] (inactive) |
| C[C@@H]1CN([C@H](C)CO)C(=O)c2cc(NC(=O)NC3CCCCC3)ccc2O[C@@H](C)CCCCO[C@H]1CN(C)S(C)(=O)=O | -11.1% (inactive) |
| O=C(Nc1cccc(S(=O)(=O)NC2=NCCC2)c1)c1ccc(F)cc1F | 0.138% [at 12.5 µM] (inactive) |
| CCOc1ccccc1CNS(=O)(=O)c1cc(-c2cc(C)no2)ccc1C | 54.4% [at 12.5 µM] (inactive) |
| CCCNC(=O)N1C[C@@H](O)COC[C@@H]2O[C@@H](CC(=O)O)CC[C@H]21 | 0.047% (inactive) |
| COc1ccc(S(=O)(=O)Nc2ccc(F)cc2)c(C)c1C | 231% [at 12.5 µM] (active) |
| Cc1ccc(-c2ccc3c(c2)O[C@@H](CN(C)C(=O)CC2CC2)[C@@H](C)CN([C@@H](C)CO)S3(=O)=O)cc1 | 12.9% (inactive) |
| CN(C)C(=O)C[C@@H]1CC[C@H]2[C@@H](COC[C@H](O)CN2S(=O)(=O)c2ccccc2)O1 | 0.2% (inactive) |
| CCOc1ncccc1C(=O)NNC(=O)c1cccc(S(=O)(=O)Nc2ccccc2OC)c1 | -0.667% [at 12.5 µM] (inactive) |
| O=C(CCc1ccc(S(=O)(=O)NC2CCCCC2)cc1)NCc1ccccc1 | 101% [at 12.5 µM] (active) |
| COc1ccc(C(=O)Nc2ccccc2C(=O)N/N=C/c2ccccc2OC)cc1 | 115% [at 12.5 µM] (active) |
